Each structure is given as a SMILES string. About 83,000 compounds went through this panel and 20% of them were active in at least one assay; those are over-represented in the sample as a whole.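 Step 1: grow cells in 96-well plates. Step 2: add test compound at a single concentration. Step 3: incubate 48 h. Step 4: record percent growth.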 Calls of active or inactive are those of the source. How the source made its calls: active means growth percent below 10; inactive means the rest.

The subject of this experiment is HCT-15 colon. In words: NCI-60 one-dose screen, 48 h (100 = growth as untreated, 0 = no growth, -100 = all killed). The following applies: 10 µM unless noted.
In the case of `Nc1ccc(S(=O)(=O)c2ccc(NO)cc2)cc1`, the growth was 116% (inactive).

For the compound `COc1cc(NC(C)CCCN)c2nccc(C)c2c1OC` (centres undefined), the growth was 84.4% (inactive).

Turning to `CCCC(=O)NNc1[nH]c(-c2cc(OC)c(OC)c(OC)c2)cc1C(=O)OCC`, the growth was 116% (inactive).

`CC(C)OC(=O)c1ccc2n1CCCc1cnc(Nc3ccccc3)nc1-2`: the growth is 43.7% (inactive).

As for `COC(=O)c1ccc2[nH]c(O)c(C(=Nc3ccc(N(C)C(=O)CN4CCN(C)CC4)cc3)c3ccc(OC)cc3)c2c1`, the growth is 10.4% (inactive).

`CC(=O)c1cc(Nc2cc(C)nc(N)n2)cc(C(C)=O)c1`: the growth was 111% (inactive).

Regarding `CCOC(=O)C1=C(C(F)(F)F)NC(=S)NC1CN1C(=O)c2ccccc2C1=O` (centres undefined), the growth is 109% (inactive).

With `CC(C)OC(=O)[C@H](C)N[P@@](=O)(OC[C@@]1(C)O[C@@H](n2cc(F)c(N)nc2=O)C[C@@H]1O[P@](=O)(N[C@@H](C)C(=O)OC(C)C)Oc1ccccc1)Oc1ccccc1`, the growth is 106% (inactive).

As to `COc1ccc(Cn2cc3c(c2-c2ccccc2)CCc2cnoc2-3)cc1OC`, the growth was 32% (inactive).

Turning to `CC1C(=O)CCCC1=O`, the growth is 96.6% (inactive).

Regarding `Brc1ccc(-c2nc3ccccc3s2)cc1`, the growth is 91.6% (inactive).

As to `O=C(Nc1cccc(Cn2c(=O)[nH]c3ccc(Oc4ncccn4)cc3c2=O)c1)c1ccc(Cl)cc1`, the growth is 59% (inactive).

For `Cc1ccc(S(=O)(=O)Nc2cccc(Cn3c(=O)[nH]c4ccc(Oc5ncccn5)cc4c3=O)c2)cc1`, the growth is 91% (inactive).

With `CC1(C)Oc2cc3oc(=O)ccc3cc2C[C@@H]1OCCOS(=O)(=O)c1ccc(C#N)cc1`, the growth is 92.7% (inactive).
